These results are taken from ChEMBL document CHEMBL2218924, “A broad activity screen in support of a chemogenomic map for kinase signalling research and drug discovery” (Biochem J, 2013).

Assay [1] addresses Mitogen-activated protein kinase 11 (Homo sapiens) (UniProt Q15759). The conditions noted are these: at 1 µM.
Assay [2] addresses T1, Mitogen-activated protein kinase 13 (Homo sapiens) (UniProt O15264).
T1 sequence (whole entry): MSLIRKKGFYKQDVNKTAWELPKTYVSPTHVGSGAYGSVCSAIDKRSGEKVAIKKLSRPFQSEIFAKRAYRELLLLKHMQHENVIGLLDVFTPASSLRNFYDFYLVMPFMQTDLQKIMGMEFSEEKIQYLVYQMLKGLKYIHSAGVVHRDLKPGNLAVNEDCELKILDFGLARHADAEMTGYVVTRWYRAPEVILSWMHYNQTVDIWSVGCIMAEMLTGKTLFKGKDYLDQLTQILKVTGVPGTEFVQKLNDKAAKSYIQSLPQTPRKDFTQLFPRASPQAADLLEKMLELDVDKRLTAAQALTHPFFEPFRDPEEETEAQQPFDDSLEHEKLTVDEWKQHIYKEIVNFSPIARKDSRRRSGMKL
The conditions noted are these: at 1 µM.

For assay [3], the target named is T1, Mitogen-activated protein kinase 13 (Homo sapiens). The conditions noted are these: at 10 µM.
For assay [4], the target named is T2, Serine/threonine-protein kinase Sgk1 (Homo sapiens) (UniProt O00141).
T2 sequence (whole entry): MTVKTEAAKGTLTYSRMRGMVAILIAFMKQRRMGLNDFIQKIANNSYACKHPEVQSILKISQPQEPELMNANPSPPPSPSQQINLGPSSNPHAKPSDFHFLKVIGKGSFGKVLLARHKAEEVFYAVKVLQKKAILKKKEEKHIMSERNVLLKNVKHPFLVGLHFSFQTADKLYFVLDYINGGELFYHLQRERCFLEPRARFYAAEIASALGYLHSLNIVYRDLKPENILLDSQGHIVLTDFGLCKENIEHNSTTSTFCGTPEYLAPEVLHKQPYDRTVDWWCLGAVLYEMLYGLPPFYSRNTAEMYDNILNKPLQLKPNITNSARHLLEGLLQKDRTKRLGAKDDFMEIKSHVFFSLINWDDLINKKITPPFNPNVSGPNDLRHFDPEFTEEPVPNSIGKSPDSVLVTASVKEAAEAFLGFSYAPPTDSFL
The conditions noted are these: at 1 µM.

The target of assay [5] is T2, Serine/threonine-protein kinase Sgk1 (Homo sapiens). The conditions noted are these: at 10 µM.
In assay [6] the target is T3, Serine/threonine-protein kinase Sgk2 (Homo sapiens) (UniProt Q9HBY8).
T3 sequence (whole entry): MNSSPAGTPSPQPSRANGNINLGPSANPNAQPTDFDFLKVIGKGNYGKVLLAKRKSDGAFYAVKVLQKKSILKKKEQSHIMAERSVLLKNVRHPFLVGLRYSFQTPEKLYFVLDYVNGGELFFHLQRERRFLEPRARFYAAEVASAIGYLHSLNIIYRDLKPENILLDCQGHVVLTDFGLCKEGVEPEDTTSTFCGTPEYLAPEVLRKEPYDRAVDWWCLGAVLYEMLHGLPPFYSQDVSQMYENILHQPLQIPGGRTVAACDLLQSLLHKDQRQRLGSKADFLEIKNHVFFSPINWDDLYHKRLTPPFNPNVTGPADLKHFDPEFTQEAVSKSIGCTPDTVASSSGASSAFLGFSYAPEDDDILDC
The conditions noted are these: at 1 µM.

Assay [7] has as its target T3, Serine/threonine-protein kinase Sgk2 (Homo sapiens). The conditions noted are these: at 10 µM.
Assay [8] deals with SRSF protein kinase 1 (Homo sapiens) (UniProt Q96SB4). The conditions noted are these: at 1 µM.
SRSF protein kinase 1 (Homo sapiens), sequence (Q96SB4 whole entry): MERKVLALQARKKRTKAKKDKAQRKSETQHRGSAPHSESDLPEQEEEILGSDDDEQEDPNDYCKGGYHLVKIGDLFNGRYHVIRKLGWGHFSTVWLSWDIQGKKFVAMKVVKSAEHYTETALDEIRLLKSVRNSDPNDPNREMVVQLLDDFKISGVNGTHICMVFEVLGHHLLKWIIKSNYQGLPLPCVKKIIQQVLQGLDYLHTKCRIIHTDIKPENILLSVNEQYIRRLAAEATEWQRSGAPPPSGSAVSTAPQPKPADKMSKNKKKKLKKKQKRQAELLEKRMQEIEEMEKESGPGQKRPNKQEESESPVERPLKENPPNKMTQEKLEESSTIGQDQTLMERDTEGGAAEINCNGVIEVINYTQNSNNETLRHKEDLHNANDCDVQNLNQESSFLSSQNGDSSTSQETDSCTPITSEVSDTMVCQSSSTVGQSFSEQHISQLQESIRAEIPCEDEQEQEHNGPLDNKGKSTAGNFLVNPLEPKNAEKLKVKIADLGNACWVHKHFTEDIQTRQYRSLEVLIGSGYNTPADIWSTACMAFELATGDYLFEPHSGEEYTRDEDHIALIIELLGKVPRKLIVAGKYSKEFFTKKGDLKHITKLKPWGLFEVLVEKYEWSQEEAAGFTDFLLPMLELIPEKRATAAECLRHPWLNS
The target is the same in assay [9]. The conditions noted are these: at 10 µM.
The target of assay [10] is SRSF protein kinase 2 (Homo sapiens) (UniProt P78362). The conditions noted are these: at 1 µM.
SRSF protein kinase 2 (Homo sapiens), sequence (P78362 whole entry, looked up): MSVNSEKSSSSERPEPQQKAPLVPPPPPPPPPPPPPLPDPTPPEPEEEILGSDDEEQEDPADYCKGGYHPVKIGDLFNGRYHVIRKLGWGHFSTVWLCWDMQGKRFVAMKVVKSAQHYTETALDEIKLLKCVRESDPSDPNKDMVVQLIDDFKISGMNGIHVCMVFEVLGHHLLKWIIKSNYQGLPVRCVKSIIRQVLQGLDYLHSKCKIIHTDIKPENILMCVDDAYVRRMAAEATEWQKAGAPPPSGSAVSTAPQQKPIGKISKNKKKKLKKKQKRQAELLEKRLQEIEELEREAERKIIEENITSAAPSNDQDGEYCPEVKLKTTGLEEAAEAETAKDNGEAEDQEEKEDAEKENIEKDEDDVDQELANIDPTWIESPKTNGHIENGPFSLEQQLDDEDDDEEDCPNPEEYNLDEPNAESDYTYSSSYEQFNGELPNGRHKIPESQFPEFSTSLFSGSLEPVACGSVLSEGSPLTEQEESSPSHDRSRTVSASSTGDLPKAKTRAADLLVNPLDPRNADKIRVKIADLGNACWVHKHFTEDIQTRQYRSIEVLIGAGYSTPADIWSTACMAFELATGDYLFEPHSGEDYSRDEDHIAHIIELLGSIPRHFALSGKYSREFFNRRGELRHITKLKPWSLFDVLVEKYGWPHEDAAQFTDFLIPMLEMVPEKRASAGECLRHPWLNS
For assay [11] the target is unchanged. The conditions noted are these: at 10 µM.
The target in assay [12] is Serine/threonine-protein kinase 33 (Homo sapiens) (UniProt Q9BYT3). The conditions noted are these: at 1 µM.
Serine/threonine-protein kinase 33 (Homo sapiens), sequence (Q9BYT3 whole entry, looked up): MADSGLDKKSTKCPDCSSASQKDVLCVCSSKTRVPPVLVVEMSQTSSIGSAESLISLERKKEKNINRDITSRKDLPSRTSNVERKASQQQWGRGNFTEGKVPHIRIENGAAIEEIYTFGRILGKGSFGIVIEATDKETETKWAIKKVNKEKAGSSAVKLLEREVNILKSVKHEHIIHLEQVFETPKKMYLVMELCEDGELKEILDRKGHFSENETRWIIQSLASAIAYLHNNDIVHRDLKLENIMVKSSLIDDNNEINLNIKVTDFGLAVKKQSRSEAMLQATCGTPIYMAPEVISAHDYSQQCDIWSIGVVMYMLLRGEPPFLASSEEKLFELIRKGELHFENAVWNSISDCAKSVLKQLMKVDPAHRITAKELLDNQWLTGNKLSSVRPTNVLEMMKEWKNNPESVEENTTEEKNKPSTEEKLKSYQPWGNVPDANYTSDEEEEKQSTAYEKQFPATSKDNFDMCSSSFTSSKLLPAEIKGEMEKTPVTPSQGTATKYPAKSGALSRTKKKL
For assay [13] the target is unchanged. The conditions noted are these: at 10 µM.
Assay [14] has as its target Tyrosine-protein kinase SYK (Homo sapiens) (UniProt P43405). The conditions noted are these: at 1 µM.
Assay [15] concerns the target Mitogen-activated protein kinase 11 (Homo sapiens) (UniProt Q15759). The conditions noted are these: at 10 µM.
For assay [16], the target named is T4, Serine/threonine-protein kinase Sgk3 (Homo sapiens) (UniProt Q96BR1).
T4 sequence (whole entry): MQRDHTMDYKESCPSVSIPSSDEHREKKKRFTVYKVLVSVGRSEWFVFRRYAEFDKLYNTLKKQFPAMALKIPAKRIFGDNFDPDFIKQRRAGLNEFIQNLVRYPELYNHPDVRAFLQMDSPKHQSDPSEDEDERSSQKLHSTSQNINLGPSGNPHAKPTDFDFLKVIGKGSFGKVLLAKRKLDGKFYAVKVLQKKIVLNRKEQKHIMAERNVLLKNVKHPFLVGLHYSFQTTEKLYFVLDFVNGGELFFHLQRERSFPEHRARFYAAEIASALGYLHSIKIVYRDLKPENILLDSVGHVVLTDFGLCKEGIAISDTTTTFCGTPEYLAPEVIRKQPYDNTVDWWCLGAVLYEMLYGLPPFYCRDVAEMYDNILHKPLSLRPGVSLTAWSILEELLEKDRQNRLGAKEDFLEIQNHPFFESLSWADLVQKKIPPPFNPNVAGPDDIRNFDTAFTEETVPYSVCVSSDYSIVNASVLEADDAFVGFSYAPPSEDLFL
The conditions noted are these: at 10 µM.

The target of assay [17] is Serine/threonine-protein kinase SIK1 (Homo sapiens) (UniProt P57059). The conditions noted are these: at 10 µM.
Serine/threonine-protein kinase SIK1 (Homo sapiens), sequence (P57059 whole entry): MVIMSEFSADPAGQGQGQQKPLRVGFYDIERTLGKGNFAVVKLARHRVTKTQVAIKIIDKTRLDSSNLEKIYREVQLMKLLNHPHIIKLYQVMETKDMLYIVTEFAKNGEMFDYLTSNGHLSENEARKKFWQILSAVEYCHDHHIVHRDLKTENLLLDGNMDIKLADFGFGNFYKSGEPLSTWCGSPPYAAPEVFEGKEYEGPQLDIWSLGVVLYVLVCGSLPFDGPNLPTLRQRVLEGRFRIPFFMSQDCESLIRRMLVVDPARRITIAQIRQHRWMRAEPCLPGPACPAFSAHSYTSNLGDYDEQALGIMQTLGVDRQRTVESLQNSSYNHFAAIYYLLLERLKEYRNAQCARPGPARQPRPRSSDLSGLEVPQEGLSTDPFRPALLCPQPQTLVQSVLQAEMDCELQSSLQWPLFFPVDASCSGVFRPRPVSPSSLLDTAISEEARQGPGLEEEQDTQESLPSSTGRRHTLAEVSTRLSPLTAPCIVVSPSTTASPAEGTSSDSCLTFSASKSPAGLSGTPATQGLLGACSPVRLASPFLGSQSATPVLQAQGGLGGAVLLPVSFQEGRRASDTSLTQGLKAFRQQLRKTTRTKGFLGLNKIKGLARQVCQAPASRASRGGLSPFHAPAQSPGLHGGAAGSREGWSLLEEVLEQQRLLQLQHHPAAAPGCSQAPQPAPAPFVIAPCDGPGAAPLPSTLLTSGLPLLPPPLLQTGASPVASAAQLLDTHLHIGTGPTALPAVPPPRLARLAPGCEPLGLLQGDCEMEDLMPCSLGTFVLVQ
The target is the same in assay [18]. The conditions noted are these: at 1 µM.
Assay [19] addresses Serine/threonine-protein kinase PLK2 (Homo sapiens) (UniProt Q9NYY3). The conditions noted are these: at 1 µM.
For assay [20] the target is unchanged. The conditions noted are these: at 10 µM.

Serine/threonine-protein kinase PLK2 (Homo sapiens), sequence (Q9NYY3 whole entry, looked up): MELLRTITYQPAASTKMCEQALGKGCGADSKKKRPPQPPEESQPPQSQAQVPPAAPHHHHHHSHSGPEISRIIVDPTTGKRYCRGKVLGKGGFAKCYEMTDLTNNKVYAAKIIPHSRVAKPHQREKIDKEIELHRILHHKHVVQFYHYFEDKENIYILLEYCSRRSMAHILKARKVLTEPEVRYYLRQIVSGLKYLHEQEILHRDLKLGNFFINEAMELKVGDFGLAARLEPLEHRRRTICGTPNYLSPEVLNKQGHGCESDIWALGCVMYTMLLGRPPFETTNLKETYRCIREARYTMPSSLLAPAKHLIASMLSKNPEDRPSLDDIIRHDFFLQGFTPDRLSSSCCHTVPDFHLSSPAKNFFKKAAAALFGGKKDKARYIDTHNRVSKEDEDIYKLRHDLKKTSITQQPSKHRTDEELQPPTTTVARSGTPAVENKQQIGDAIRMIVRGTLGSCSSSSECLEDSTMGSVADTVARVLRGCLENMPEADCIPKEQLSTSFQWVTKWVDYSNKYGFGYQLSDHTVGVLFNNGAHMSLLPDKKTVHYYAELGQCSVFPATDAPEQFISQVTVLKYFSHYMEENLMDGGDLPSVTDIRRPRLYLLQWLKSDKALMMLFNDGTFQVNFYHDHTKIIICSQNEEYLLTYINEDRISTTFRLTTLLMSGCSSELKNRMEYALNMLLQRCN
Mitogen-activated protein kinase 11 (Homo sapiens), sequence (Q15759 whole entry): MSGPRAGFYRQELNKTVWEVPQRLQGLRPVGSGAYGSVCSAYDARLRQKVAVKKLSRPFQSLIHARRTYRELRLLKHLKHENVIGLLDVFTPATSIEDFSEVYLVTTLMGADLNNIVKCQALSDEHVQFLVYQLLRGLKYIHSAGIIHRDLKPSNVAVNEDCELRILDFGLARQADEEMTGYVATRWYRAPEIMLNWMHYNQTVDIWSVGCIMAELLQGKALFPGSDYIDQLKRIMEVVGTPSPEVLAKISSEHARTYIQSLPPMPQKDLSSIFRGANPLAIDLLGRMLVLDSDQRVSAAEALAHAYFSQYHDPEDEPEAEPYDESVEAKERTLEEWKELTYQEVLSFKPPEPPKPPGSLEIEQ

For `CN(C)S(=O)(=O)c1ccc2c(c1)/C(=C/c1cc3c([nH]1)CCCC3)C(=O)N2`, the residual activity in assay [1] is 94%; in assay [2], 97%; in assay [3], 96%; in assay [4], 82%; in assay [5], 96%; in assay [6], 115%. Moreover, the residual activity in assay [7] worked out at 95%; in [8], 20%; in [9], 8%; in [10], 34%; in [11], 14%; in [12] it was 85%. Besides, the residual activity in assay [13] came out at 93%; in assay [14], 97%.
As to `CC(C)[C@H](CO)Nc1nc(Nc2cc(N)cc(Cl)c2)c2ncn(C(C)C)c2n1`, the residual activity in assay [1] worked out at 119%; in assay [15], 99%; in [6], 95%; in [7] it was 51%; in assay [16] it was 92%; in assay [17], 18%. In addition, the residual activity came to 96% in [12] and 62% in [13].
Take `O=C1Cc2c([nH]c3ccc([N+](=O)[O-])cc23)-c2ccccc2N1`: the residual activity came out at 100% in [1]; 103% in assay [15]; 65% in assay [6]; 68% in assay [7]; 100% in assay [18]; 68% in assay [17]. Besides, the residual activity in [8] amounted to 105%.
Regarding `Nc1ncnc2c1c(-c1ccc(Oc3ccccc3)cc1)cn2C1CCCC1`, the residual activity in [1] came out at 87%; in [15], 75%; in [2] it was 95%; in [4], 110%; in [5] it was 111%; in [6], 98%. Further, the residual activity in [7] turned out to be 78%; in assay [16], 86%; in assay [18] it was 78%; in [17] it was 27%; in assay [8], 104%; in [9], 103%. In addition, the residual activity in [10] is 93%; in assay [11] it was 90%; in assay [12], 87%; in [13], 57%; in [19], 97%; in assay [20], 93%. Further, in assay [14], the residual activity was found to be 109%.
Turning to `O=C1NC(=O)c2c1c1c3ccccc3[nH]c1n1cncc21`, the residual activity in [1] was 90%; in assay [15] it was 87%; in assay [2] it was 93%; in assay [3] it was 88%; in [4], 66%; in assay [5], 47%. Also, the residual activity in assay [6] was 52%; in assay [7], 38%; in assay [16], 67%; in assay [18], 83%; in [17] it was 44%; in assay [8], 91%. Further, the residual activity in assay [9] worked out at 76%; in assay [10] it was 103%; in assay [11], 72%; in assay [12] it was 79%; in assay [13], 70%; in assay [19] it was 38%. The residual activity came to 38% in assay [20] and 60% in assay [14].
For the compound `O=c1cc(N2CCNCC2)oc2c(-c3ccccc3)cccc12`, the residual activity in assay [1] was determined as 95%; in assay [15], 105%; in assay [3] it was 83%; in assay [4], 80%; in assay [5], 98%; in assay [7] it was 79%. Also, the residual activity in [16] is 90%; in [18], 82%; in assay [17], 8%; in assay [8], 99%; in [9], 85%; in [10] it was 91%. Also, the residual activity stood at 93% in assay [11]; 98% in [12]; 93% in assay [13]; 99% in assay [19]; 95% in assay [20].
Turning to `COc1cc2nccc(Oc3ccc(NC(=O)Nc4cc(C)on4)c(Cl)c3)c2cc1OC`, the residual activity stood at 19% in [1]; 97% in [3]; 103% in [6]; 79% in [7]; 98% in [8]; 99% in [10]. Further, the residual activity in assay [12] came out at 81%; in assay [13] it was 73%; in assay [19], 105%; in assay [20], 98%.
Turning to `O=C(NC(NC(=S)Nc1ccc(F)c([N+](=O)[O-])c1)C(Cl)(Cl)Cl)C(c1ccccc1)c1ccccc1` (stereo unspecified), the residual activity turned out to be 98% in assay [1]; 97% in assay [15]; 95% in [2]; 104% in assay [3]; 83% in [5]; 77% in assay [16]. Further, the residual activity in [18] was found to be 136%; in assay [9], 92%; in assay [11] it was 98%; in assay [12] it was 98%; in assay [13], 91%; in assay [19], 90%. Besides, the residual activity in assay [20] is 87%.
With `Nc1nc(Nc2ccc(S(N)(=O)=O)cc2)nn1C(=O)c1c(F)cccc1F`, the residual activity in assay [1] stood at 102%; in [15], 77%; in assay [3], 31%; in assay [4], 124%; in [5] it was 75%; in [7] it was 49%. Moreover, the residual activity in assay [16] worked out at 79%; in assay [18] it was 50%; in [17], 6%; in [8], 56%; in assay [9] it was 7%; in [13], 76%. Also, the values for the residual activity in assay [19], in assay [20] and in assay [14] were 96%, 60% and 47%, respectively.
Regarding `O=c1cc(N2CCOCC2)oc2c1ccc1ccccc12`, the residual activity worked out at 93% in [1]; 101% in assay [15]; 100% in assay [2]; 95% in assay [3]; 105% in assay [4]; 97% in [5]. Further, the residual activity in [6] came out at 92%; in assay [7] it was 86%; in [16], 97%; in [18], 95%; in assay [17], 93%; in assay [8] it was 99%. Further, the residual activity stood at 93% in assay [9]; 97% in [10]; 97% in assay [11]; 93% in [12]; 101% in assay [13]; 98% in assay [19]. Moreover, the residual activity in assay [20] worked out at 85%.
On to `CC(C)(C)n1nc(Cc2cccc3ccccc23)c2c(N)ncnc21`, for which the residual activity in [1] is 64%; in assay [15] it was 22%; in assay [2] it was 101%; in [3] it was 95%; in assay [4] it was 100%; in assay [5] it was 127%. In addition, the residual activity was 101% in [6]; 78% in [7]; 105% in assay [16]; 72% in [18]; 49% in assay [17]; 103% in assay [8]. The residual activity in assay [9] was 101%; in assay [10], 99%; in assay [11], 94%; in [12], 92%; in [13], 100%; in [19], 103%. The residual activity stood at 95% in [20] and 104% in assay [14].
Take `CC(C)(C)c1nc2c3ccc(F)cc3c3c(=O)[nH]ccc3c2[nH]1`: the residual activity is 62% in assay [1]; 69% in [15]; 63% in assay [4]; 68% in assay [5]; 63% in [6]; 55% in assay [7]. Further, the residual activity in [18] was 31%; in assay [17], 42%; in assay [8], 99%; in assay [11], 73%; in assay [12], 34%; in [13] it was 24%. Further, the residual activity came out at 49% in assay [19] and 44% in assay [20].
